Compound activity from PubChem BioAssay.
Many of the other results were omitted from the sample, so hits are more common in it than they were.
ST2 inh: inhibitors of human ST2 (IL1RL1) binding to IL-33. Q01638. AlphaLISA ST2-Fc/biotin-IL-33 interaction, 1 h. inhibition, % for hits at 17 µM. actives 2.3% (n = 78,000); in the data active = inhibition above about 30%
Target sequence (Q01638 whole entry, looked up): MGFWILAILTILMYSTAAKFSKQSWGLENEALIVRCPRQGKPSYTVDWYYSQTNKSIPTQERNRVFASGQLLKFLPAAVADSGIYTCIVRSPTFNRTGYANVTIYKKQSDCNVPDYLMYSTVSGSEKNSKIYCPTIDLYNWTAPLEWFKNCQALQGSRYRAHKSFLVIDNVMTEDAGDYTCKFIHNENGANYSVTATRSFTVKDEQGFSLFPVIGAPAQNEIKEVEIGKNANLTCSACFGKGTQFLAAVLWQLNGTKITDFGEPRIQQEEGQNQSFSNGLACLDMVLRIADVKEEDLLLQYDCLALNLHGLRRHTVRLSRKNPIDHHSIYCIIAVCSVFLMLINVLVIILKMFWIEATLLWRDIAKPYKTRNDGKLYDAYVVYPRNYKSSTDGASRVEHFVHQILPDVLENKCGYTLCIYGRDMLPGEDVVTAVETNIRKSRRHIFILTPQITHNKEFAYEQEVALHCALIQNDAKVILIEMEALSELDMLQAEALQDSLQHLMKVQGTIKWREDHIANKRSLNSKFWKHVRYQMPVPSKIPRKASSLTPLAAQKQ
Hits are given with their value; - = inactive; ! = not active in a repeat.

SMILES	ST2 inh
COc1ccc(-c2cc(C)cc3c2OC(CNC(=O)c2cccc(Cl)c2F)C3)nn1 (stereo not drawn)	-
O=C(Nc1nc(-c2cccs2)cs1)c1cc2ccccc2oc1=O	-
Cc1c(Cl)c(C)c([N+](=O)[O-])c(O)c1C=Nc1cccc(C(=O)O)c1	-
C=CCN(CC=C)C(=O)CN1CC=C(n2c(=O)[nH]c3ccccc32)CC1	31%
CCOc1ccccc1NC(=O)CN(c1ccc(C)c(C)c1)S(C)(=O)=O	-
COCCNC(=O)CSc1nc(-c2cccc(Cl)c2)nc2cc(=O)[nH]n12	-
CCOc1cc(/C=C2\C(=O)Nc3ccc(Br)cc32)cc(Cl)c1O	33%
O=C(CSc1nc(-c2ccco2)nc2cc(=O)[nH]n12)Nc1ccc2c(c1)OCO2	-
CCOc1ccccc1N=Cc1c(O)n(-c2ccccc2C)c(=O)c2ccccc12	-
Cc1ccc(-n2c(C)nc3c(cnn3-c3ccccc3Cl)c2=O)cc1	-
O=C(Nc1cc(Cl)cc(Cl)c1)c1ccccc1Cl	-
Cc1ccc(-n2cccn2)c(CNC2COc3ccccc3C2)c1 (stereo not drawn)	-
CC1=C[C@@H](CNC(=O)COCC(=O)O)[C@H](C(C)C)C[C@H]1CC(=O)NCc1ccc(F)cc1	-
CCSc1nc(CC(=O)N(C)C(C)c2nccs2)cs1 (stereo not drawn)	-
COc1ccccc1N1CCN(C(=O)Nc2ccc([N+](=O)[O-])cc2)CC1	-
COc1cccc(CNC(=O)c2ccc(Nc3cc(-c4ccccc4)ncn3)cc2)c1	-
Brc1ccc(-c2cn3ccccc3n2)s1	-
COC(=O)c1ccc(Nc2nnc(Cc3ccccc3)c(=O)[nH]2)cc1	-
CNC(=O)c1ccc(OC)c(-c2ccccc2CN2CCOCC2)c1	-
CN1CCC(Cc2noc(C[C@@H]3C[C@@H]4C=C[C@H]3C4)n2)CC1	-
O=S(=O)(c1ccccc1)c1nc(-c2ccccc2F)oc1N1CCCCC1	32%
CC(C)Cc1cc(C(=O)N2CCn3cccc3C2c2ccccn2)no1 (stereo not drawn)	-
Cc1ccc(C(c2ccc(C)o2)c2cc([N+](=O)[O-])cc(Br)c2O)o1	-
CC(=O)N(CN1C(=O)c2ccc(Br)cc2C1=O)c1ccc(OCc2ccccc2)cc1	-
COc1ccc(CNc2ccc3c(c2)ncn3C(C)(C)C)cc1OC	-
SMILES	ST2 inh
Cc1ccc(SC(c2ccco2)C2CCCCC2=O)cc1 (stereo not drawn)	-
COc1ccc(NC(=O)Nc2ccc(I)cc2)cc1	-
COc1ccc(OC)c(-c2cc(C(=O)Nc3sc4c(c3C(N)=O)CCC(C)C4)no2)c1 (stereo not drawn)	-
Cc1ccc(-n2c(SCc3ccccc3)nc3c(c2=O)SCC3)cc1	30.0%!
COc1cc(NC(=O)c2ccc([N+](=O)[O-])cc2)c(OC)cc1NC(C)=O	-
CCCCN(CC)CCNC(=O)c1cc2cc3ccc(Cl)cc3nc2o1	-
COc1ccccc1N1CCN([C@H]2[C@@H]3OC[C@@H](O3)[C@@H](NCc3cnc4ccccc4c3)[C@@H]2O)CC1	30%
O=C(CCS(=O)(=O)c1cccc2cccnc12)Nc1ccc(F)cc1	-
Cc1c(C(=O)N2CCCCCC2)oc2ccc(S(=O)(=O)N3CCCCCC3)cc12	-
O=S(=O)(c1ccc(F)cc1)N1CCSC1c1ccccc1Cl (stereo not drawn)	-
COc1ccc(CNC(=O)C[C@@H]2O[C@H](CNC(=O)c3ccco3)[C@@H](O)[C@H]2O)cc1	-
CCCCOc1ccc(C(=O)Nc2c3c(nn2-c2ccccc2C)CS(=O)C3)cc1 (stereo not drawn)	-
CC[C@H]1CN(S(=O)(=O)c2ccc(OC)cc2)CC[C@H]1CC(=O)NCCNC(C)=O	-
CCCCc1ncc(CN2CCN(Cc3ccc(OCC)cc3)C(CCO)C2)[nH]1 (stereo not drawn)	-
O=C(Nc1ccc([N+](=O)[O-])cc1)N1CCN(c2ccccc2F)CC1	-
c1nc(SCc2ccc3c(c2)OCO3)c2c3c(sc2n1)CCC3	-
C=CC[C@@H]1CC=C[C@@H](C)N1C(=O)c1nc2cccc(C)n2c1F	-
O=C(CN1C(=O)C(=O)c2ccccc21)c1ccccc1	-
O=C(CN1C(=O)/C(=C\c2ccc(Cl)cc2)Sc2ccccc21)NCCN1CCOCC1	30%
CCN(C(=O)Cc1c(C(=O)O)[nH]c2ccc(Cl)cc12)c1ccccc1F	-
Cc1ccc(-n2c(SCc3ccc(F)cc3)nc3c(c2=O)SCC3)cc1	31.0%!
O=C(Nc1ccc(Cl)c(C(F)(F)F)c1)C(NS(=O)(=O)c1cccs1)c1ccccc1 (stereo not drawn)	-
O[C@@H]1C[C@@H](c2nc(-c3ccc4c(c3)OCO4)no2)N(C2CCOCC2)C1	33%
Cc1ccc(C(=O)NCCC2CN(Cc3ccco3)CCO2)cn1 (stereo not drawn)	-
O=C1N=C(N2CCCC2)S/C1=C\c1c(F)cccc1Cl	-
SMILES	ST2 inh
Cc1oc(-c2cccs2)nc1CN1CCCC(C(=O)NC2CCCCCC2)C1 (stereo not drawn)	-
CCC1Oc2ccccc2N(CC(=O)NCCCN(CC)CC)C1=O (stereo not drawn)	-
Cc1cccc(NC(c2ccccc2)c2ccc3ccc(C)nc3c2O)n1 (stereo not drawn)	36%
CN(Cc1ccccc1)C(=O)c1cnc(N2CCN(c3ccccn3)CC2)c2ccccc12	-
COc1ccc(NC(=O)c2c(F)c(F)c(F)c(F)c2F)c([N+](=O)[O-])c1	-
O=C(NCc1ccc(Cl)cc1)c1ccc2nc3c(cc2c1)CCS3	-
CC1=C(C(=O)N2CCCCC2)C(c2ccc(Br)cc2)n2ncnc2N1 (stereo not drawn)	-
COc1ccc2oc(=Nc3ccc(C#N)cc3)c(C(=O)Nc3ccccc3)cc2c1	-
COc1ccc(C2CC(=O)C=C(Nc3ccccc3)C2)cc1 (stereo not drawn)	-
CC(C)(C)NC(=O)C12CC3CC(CC(C3)C1)C2	-
Cc1nn(-c2cccc(Cl)c2)c2c1C(c1cccc([N+](=O)[O-])c1)C(C#N)=C(N)O2 (stereo not drawn)	45%
COc1ccc(-c2ccc(/C=C3/C(=O)NN(c4ccc(C)c(Cl)c4)C3=O)o2)c([N+](=O)[O-])c1	41%
COc1ccc2c(c1)CN(c1ccc(C(=O)O)cc1)CO2	-
COc1cc(/C=C2\C(=O)Nc3ccc(Br)cc32)cc(OC)c1O	-
COc1cc2c3c(c1)C(C)=CC(C)(C)N3C(=O)C2=O	70%
N#Cc1nc(COc2ccc(Cl)cc2)oc1N1CCCCC1	73.0%
Cc1cc(C)cc(Oc2coc3cc(OC(=O)C(C)C)ccc3c2=O)c1	-
COC(=O)c1cc2n(n1)CCN(Cc1nc3ccccc3n1C(C)C)C2	-
CCOC(=O)CSc1nc2c(c(=O)n1-c1ccc(C)cc1)SCC2	-
Cc1ccc(C(=O)Nc2nc3ccc4nc(C)sc4c3s2)cc1	-
CCOc1ccc(N(C(C)C(=O)Nc2ccc(Cl)cc2)S(C)(=O)=O)cc1 (stereo not drawn)	-
CC(C)CSc1nnc2c(n1)[nH]c1ccccc12	32%
O=C(NCc1cccs1)c1cccn1-c1nnc(N2CCCCC2)s1	-
Cc1ccc(C=Nc2ccc(Br)cc2)cc1	-
Cc1ccc(-n2c(SCC(=O)N3CCCCC3)nc3c(c2=O)SCC3)cc1	-
C=CCNc1nc2ccccn2c(=O)c1/C=C1\SC(=O)N(CCC)C1=O	-
Cc1cc(Cl)ccc1NC(=O)CSc1cccc2cccnc12	-
N#Cc1nc(-c2ccc(F)cc2)oc1NCc1ccco1	-
O=C1CCCN1c1ccccc1O	-
